Assay outcomes (PubChem BioAssay)
Giardia FBPA inh: qHTS Assay for Inhibitors of Fructose-1,6-bisphosphate Aldolase from Giardia Lamblia; A8B2U2; purified Giardia FBPA; Potency, µM (top dose mostly 59.6 µM), without a hit: at the highest dose activity, negative = inhibition, hits mostly inhibitors; actives 0.71% (n = 290,000); note: potency is the fitted concentration of half-maximal effect; % is set by controls: 0 for no effect and ±100 for the full control effect; nearly all actives have a fitted effect of over 55% in size
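Giardia FBPA (40 nM reagent) was preincubated 10 min at RT with compound (up to 57.5 uM final), then substrate plus GAPDH/TPI/NAD/arsenate coupling system with diaphorase/resazurin was added; resorufin fluorescence (525/598 nm) was read after 20 min.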
CHX counter: Cycloheximide Counterscreen for Small Molecule Inhibitors of Shiga Toxin; cell reporter, cycloheximide protein synthesis inhibition counterscreen; max response, %; actives 12% (n = 300,000); in the data active = max response mostly above about 13%, no sharp cut-off; inactive = mostly below about 14%; note: read at 38.3 µM for the half of the compounds with a filed dose; 0% is about no effect
Shiga inhibitor: A qHTS for Small Molecule Inhibitors of Shiga Toxin | Vero cells, Shiga toxin protein synthesis inhibition reporter | inhibition, % at 38.7 µM | actives 9.2% (n = 290,000); in the data active = inhibition mostly above about 28%, no sharp cut-off; inactive = mostly below about 43%; note: 0% is about no effect
Sm TGR inh: qHTS Assay for the Inhibitors of Schistosoma Mansoni Peroxiredoxins; Schistosoma mansoni thioredoxin glutathione reductase (TGR), Q962Y6; purified TGR, DTNB reduction, TNB absorbance 405 nm; Potency, µM (highest dose often 114 µM), without a hit: at the highest dose activity change, negative = inhibition, most hits filed as inhibitors; actives 3% (n = 360,000); AID 485364, 2010; note: potency is the fitted concentration of half-maximal effect; % is set by controls: 0 for no effect and ±100 for the full control effect; nearly all actives have a fitted effect of over 60% in size
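First, TGR (20 nM dispensed) and NADPH were mixed with compound. Second, a 15 min room-temperature incubation followed. Third, further NADPH and then DTNB were added to start the reaction. Finally, TNB absorbance was monitored kinetically.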
TbPYK inhibitor: qHTS of Trypanosoma Brucei Inhibitors; actives 0.12% (n = 410,000); Potency, µM (highest dose often 76.8 µM), for inactives: top-dose activity, negative = inhibition, hits mostly inhibitors; TbPYK enzyme, Kinase-Glo Plus ATP luminescence, 45 min; note: potency is the fitted concentration of half-maximal effect; % is set by controls: 0 for no effect and ±100 for the full control effect; nearly all actives have a fitted effect of over 50% in size
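Assay buffer: 50 mM TEA pH 7.2, 100 mM KCl, 10 mM MgCl2, 0.05% BSA, 0.01% Tween-20. Pyruvate kinase from T. brucei plus substrate met compound, then ADP (130 uM final). Luminescence was read post 45 min RT.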
LmPK inh: qHTS Assay for Inhibitors of Leishmania Mexicana Pyruvate Kinase (LmPK); purified LmPK, Kinase-Glo ATP luminescence, 1 h; Potency, µM (titrated, usually from 57.5 µM), without a hit: top-dose activity change, negative = inhibition, most hits filed as inhibitors; actives 0.37% (n = 290,000); note: potency is the fitted concentration of half-maximal effect; % is set by controls: 0 for no effect and ±100 for the full control effect
Target sequence (Q27686 whole entry, looked up): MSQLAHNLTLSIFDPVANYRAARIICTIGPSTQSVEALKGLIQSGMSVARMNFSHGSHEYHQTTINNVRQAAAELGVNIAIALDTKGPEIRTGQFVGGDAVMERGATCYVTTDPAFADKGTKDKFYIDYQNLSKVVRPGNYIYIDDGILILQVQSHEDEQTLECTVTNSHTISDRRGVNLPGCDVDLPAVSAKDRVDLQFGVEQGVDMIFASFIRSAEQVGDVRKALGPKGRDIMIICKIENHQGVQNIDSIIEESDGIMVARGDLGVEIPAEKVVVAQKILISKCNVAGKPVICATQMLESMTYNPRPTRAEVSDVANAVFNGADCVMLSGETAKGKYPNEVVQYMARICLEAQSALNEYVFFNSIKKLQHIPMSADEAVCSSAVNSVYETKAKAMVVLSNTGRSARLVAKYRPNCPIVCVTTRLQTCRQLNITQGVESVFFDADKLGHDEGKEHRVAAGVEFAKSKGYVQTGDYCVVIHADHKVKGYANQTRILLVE
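Screened at intermediate enzyme activity to detect both inhibitors and activators: LmPK at 0.1 nM, with a 0.5 nM enzyme column as activation reference. PEP 0.5 mM, ADP 0.1 mM; ATP detected by luminescence after 1 h.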
* marks the source's active call; other numbers are inactive results; ! = not active in a repeat; [ ] = dose if it differs, or a comment. The sample as a whole holds a higher share of hits than the screen did. Unless noted, calls come from the whole dose curve; as a rule, active = well fitted curve in the direction sought with a large enough effect; inconclusive = small, poorly fitted or top-dose-only effect, or another doubt; inactive = no such curve, though single readings can be large; an effect the other way counts as inactive or inconclusive.

`CC(=O)N/C(=C\c1ccccc1)C(=O)OCc1cccc(S(=O)(=O)N(C)C)c1` gave Giardia FBPA inh 2%, CHX counter 1, Shiga inhibitor 3, Sm TGR inh -10%, TbPYK inhibitor -2% and LmPK inh 2%.
`CCc1nc2ccc(C(=O)N(C)CCCN(C)C)cn2c1N(C)C(=O)C1CCCCC1` gave TbPYK inhibitor -1%.
`CCc1ccc(-c2nc(NC(=S)NC(=O)c3cccs3)sc2C)cc1` gave Giardia FBPA inh -14%, CHX counter -1, Shiga inhibitor -5, Sm TGR inh -2%, TbPYK inhibitor 0% and LmPK inh 3%.
`O=C(O)c1cccc(NC(=S)N/N=C/c2ccccn2)c1` gave Giardia FBPA inh -10%, CHX counter 51*, Shiga inhibitor 131*, Sm TGR inh 44%, TbPYK inhibitor 5% and LmPK inh 5%.
Screening O=C(Cc1ccc(Cl)cc1)NC1CCCCCC1 returned Giardia FBPA inh 5%, CHX counter 20*, Shiga inhibitor 21, Sm TGR inh 3%, TbPYK inhibitor -3% and LmPK inh 1%.
Screening COc1ccc(C(=O)Nc2ccc3c(c2)OCCO3)cc1 returned Giardia FBPA inh -22%, CHX counter 15*, Shiga inhibitor 9, Sm TGR inh -2%, TbPYK inhibitor -19% and LmPK inh 25µM*.
CC(=O)c1ccc(S(=O)(=O)NCC(=O)N2CCN(C/C=C/c3ccccc3)CC2)cc1 was read as Sm TGR inh 7.9µM* and TbPYK inhibitor 4%.
Screening Cn1cccc1-c1nc2ccccc2[nH]1 returned Giardia FBPA inh -9%, CHX counter 31*, Shiga inhibitor 88*, Sm TGR inh -7%, TbPYK inhibitor -3% and LmPK inh -13%.
For C(=N\N=C\c1ccccn1)/c1ccccn1 the results were Giardia FBPA inh -30%, CHX counter 13*, Shiga inhibitor 58, Sm TGR inh 0%, TbPYK inhibitor -1% and LmPK inh -1%.
COc1cccc2oc(-c3ccc(O)cc3)cc(=O)c12 was read as Giardia FBPA inh -2%.
Screening COc1ccc(N2C(=O)[C@@H]3[C@H](C2=O)[C@H](C(=O)c2ccc(OC(C)=O)cc2)N2N=CC=C[C@@H]32)cc1 returned Giardia FBPA inh inconclusive, CHX counter 14*, Shiga inhibitor 38*, Sm TGR inh inconclusive and LmPK inh 2%.
Screening Cc1ccc(C)c(N(C)C(=O)C2CCN(S(=O)(=O)c3cccc4nsnc34)CC2)c1 returned Sm TGR inh -3% and TbPYK inhibitor 1%.
Screening CCC(C)c1ccc(O)c(N)c1 (stereo not drawn) returned Giardia FBPA inh -9%, CHX counter -1, Shiga inhibitor 20, Sm TGR inh -29%, TbPYK inhibitor inconclusive and LmPK inh 1%.
Screening CC(C)c1ccc(NC(=O)CSc2nc3ncccc3[nH]2)cc1 returned Giardia FBPA inh 0%, CHX counter 19*, Shiga inhibitor 18, Sm TGR inh -7%, TbPYK inhibitor -16% and LmPK inh -1%.
For O=C(/C=C/c1ccccc1Cl)Nc1cccnc1 the results were Giardia FBPA inh -5%, CHX counter 60*, Shiga inhibitor 80*, Sm TGR inh -20%, TbPYK inhibitor -1% and LmPK inh -10%.
`CCOC(=O)N1CCN(C(=O)COc2cc(C)c(Cl)c(C)c2)CC1` gave Giardia FBPA inh -2%, CHX counter -1, Shiga inhibitor -3, Sm TGR inh 5%, TbPYK inhibitor 3% and LmPK inh 5%.
For CCOC(=O)CCN1C(=O)[C@H]2[C@H]3[C@H](O)[C@H](O)C/C(=N/OCc4ccccc4)[C@H]3CC[C@@H]2C1=O the results were Giardia FBPA inh 1%[12.9 µM].
`COC(=O)Cc1c(C)c2ccc(OC3CCCCC3=O)cc2oc1=O` (stereo not drawn) gave Giardia FBPA inh -2%, CHX counter 39*, Shiga inhibitor 30*, Sm TGR inh 67%, TbPYK inhibitor -10% and LmPK inh 4%.
Screening CC(=NNC(=O)c1ccncc1)c1cccc(Br)c1 returned TbPYK inhibitor -7%.
Screening O=C(NCc1cccs1)c1ccccc1 returned Giardia FBPA inh 0%, CHX counter -3, Shiga inhibitor -1, Sm TGR inh 9%, TbPYK inhibitor 3% and LmPK inh 2%.
COc1ccc(-c2c(C3C4C=CCCC4(C)C(=O)N3Cc3ccccc3)ccc3ccccc23)cc1OC (stereo not drawn) was read as Giardia FBPA inh 3%, CHX counter 9 and Shiga inhibitor 10.
Cc1cc(C)n(CCc2nc(-c3ccc(F)cc3)cs2)n1 was read as Giardia FBPA inh -13%, CHX counter 36*, Shiga inhibitor 78*, Sm TGR inh 2%, TbPYK inhibitor 3% and LmPK inh -5%.
`CCOC(=O)c1sc(NC(=O)Nc2ccccc2F)nc1C` gave Giardia FBPA inh 4%, CHX counter 86*, Shiga inhibitor 75*, Sm TGR inh -3%, TbPYK inhibitor -1% and LmPK inh -6%.
For O=C(N/N=C/C1C(c2ccccc2)C1(Cl)Cl)c1cccc(Cl)c1 (stereo not drawn) the results were Giardia FBPA inh -8%, CHX counter 40*, Shiga inhibitor 49*, Sm TGR inh 0%, TbPYK inhibitor 2% and LmPK inh 5%.
Cc1cccc(-n2c(-c3csc(C)c3)n[nH]c2=S)c1 was read as Giardia FBPA inh 4%, CHX counter -2, Shiga inhibitor -17, Sm TGR inh -10%, TbPYK inhibitor inconclusive and LmPK inh 4.5µM*.
For O=C(CSc1nc2ccccc2nc1Cc1ccccc1)N1CCCc2ccccc21 the results were Sm TGR inh 4% and TbPYK inhibitor 1%.
CCCCN1C(=O)/C(=C2\SC(N3CCCCC3)=NC2=O)c2ccccc21 was read as Giardia FBPA inh -7%, CHX counter 26*, Shiga inhibitor 57*, Sm TGR inh 1%, TbPYK inhibitor 1% and LmPK inh -12%.
CC1(c2cccc(Br)c2)NC(=O)N(CC(=O)c2ccc3c(c2)OCO3)C1=O (stereo not drawn) was read as TbPYK inhibitor -2%.
COc1ccc(C[C@H]2CN3C(=NC[C@@H]3Cc3ccc(O)cc3)N2C[C@H](C)NC(=O)c2ccc(C)c(Br)c2)cc1 was read as Giardia FBPA inh -14%, CHX counter -5, Shiga inhibitor -5, Sm TGR inh 40µM*, TbPYK inhibitor -2% and LmPK inh 4%.
